This note sets out measurements from PubChem BioAssay (Tox21).

Inconclusive results are not listed. Unmarked numbers belong to inactive results. The source made the active and inactive calls. Calls come from the whole dose curve.
% is set by controls: 0 for no effect and ±100 for the full control effect.

Vitamin D3 receptor (Homo sapiens), sequence (P11473 whole entry, looked up): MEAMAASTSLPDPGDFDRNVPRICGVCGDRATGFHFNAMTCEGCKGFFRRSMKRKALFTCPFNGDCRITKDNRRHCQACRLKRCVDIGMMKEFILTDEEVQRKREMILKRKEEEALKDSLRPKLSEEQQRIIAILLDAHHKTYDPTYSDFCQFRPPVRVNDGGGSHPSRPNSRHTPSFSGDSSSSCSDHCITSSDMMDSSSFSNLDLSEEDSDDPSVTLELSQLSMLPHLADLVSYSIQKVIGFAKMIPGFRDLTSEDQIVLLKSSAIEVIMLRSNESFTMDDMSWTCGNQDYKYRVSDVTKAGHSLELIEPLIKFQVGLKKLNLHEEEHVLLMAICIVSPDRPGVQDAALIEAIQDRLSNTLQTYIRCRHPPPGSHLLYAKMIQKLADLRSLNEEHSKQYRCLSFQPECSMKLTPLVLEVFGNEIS

This assay deals with Vitamin D3 receptor (Homo sapiens) (UniProt P11473). Kind of assay: qHTS assay to identify small molecule agonists of the vitamin D receptor (VDR) signaling pathway (AID 743222). The settings on record: HEK293T VDR-UAS-bla, beta-lactamase FRET ratio, 16 h; series mostly up to 63.5 µM. From the text:
National Center for Advancing Translational Sciences [NCATS]
NIH Chemical Genomics Center [NCGC]
U.S. Environmental Protection Agency [EPA]
National Institutes of Environmental Health Sciences [NIEHS]
National Toxicology Program [NTP]
U.S. Food and Drug Administration [FDA]
The vitamin D receptor (VDR), a member of nuclear hormone receptor superfamily, plays a critical role in calcium homeostasis and bone metabolism. It is also involved in cell differentiation and growth, and thrombogenicity.
Tox21 Assay Protocol Summary:
VDR-bla cells were dispensed at 2,000 cells/6 uL/well into black wall/clear-bottom 1536-well plates using a Multidrop Combi (Thermo Fisher Scientific, Waltham, MA) dispenser. After the assay plates were incubated at a 37C and 5% CO2 for 4 h, 23 nL of compounds dissolved in DMSO, positive controls or DMSO only was transferred to the assay plate by a Pintool station (Kalypsys, San Diego, CA). The plates were incubated at 37C and 5% CO2 for 16 h. After 1 uL of LiveBLAzerTM B/G FRET substrate was added using a Bioraptr Flying Reagent Dispenser (FRD) workstation (Beckman Coulter, Indianapolis, IN, USA), the plates were incubated at room temperature for 2 h, and fluorescence intensity was measured by an Envision plate reader (PerkinElmer, Shelton, CT).
A general note: Quantitative high-throughput screening tests each substance at several concentrations.
Turning to `N#Cc1ccc(C2CCCc3cncn32)cc1` (stereo not given), the result was inactive.

Take `CC(C)NCCCC1(C(N)=O)c2ccccc2-c2ccccc21`: the outcome was inactive.

For the molecule `CCSC(=O)N(CC(C)C)CC(C)C`, the outcome was inactive.

Consider `Cn1c(N)c(N=O)c(=O)n(C)c1=O`, for which the result was inactive.

Consider `OC1CCCCC1c1ccccc1` (stereo not given), for which the outcome was inactive.

For the molecule `O=C(O)c1ccccc1OP(=O)(O)O`, the outcome was inactive.

`CN(C)CCCSc1ccccc1NC(=O)/C=C/c1ccccc1`: the outcome was inactive.

As to `COc1nc(N)nc2c1ncn2[C@@H]1O[C@H](CO)[C@@H](O)[C@@H]1O`, the outcome was inactive.

On to `CC(=O)OC/C=C(\C)CC/C=C(\C)CCC=C(C)C`, for which the outcome was inactive.

As to `CCCCCOC(=O)CCCCC`, the result was inactive.

Take `O=C(O)CCCc1ccccc1`: the result was inactive.

In the case of `O=C1CCCN1C1CCCCC1`, the result was inactive.

On to `Cc1cnc(NS(=O)(=O)c2ccc(N)cc2)nc1`, for which the result was inactive.

Consider `CCO[Si](CCC1CCC2OC2C1)(OCC)OCC` (stereo not given), for which the result was inactive.

Consider `Cc1cc(O)cc2c1O[C@](C)(CCC[C@H](C)CCC[C@H](C)CCCC(C)C)CC2`, for which the outcome was inactive.

Regarding `CC(=O)OCC(CCn1cnc2cnc(N)nc21)COC(C)=O`, the outcome was inactive.

Regarding `N=C(N)c1ccccc1`, the outcome was inactive.

`CCN(Cc1ccncc1)C(=O)C(CO)c1ccccc1` (stereo not given): the result was inactive.

Turning to `Cc1c(NC(C)C)c(=O)n(-c2ccccc2)n1C`, the result was inactive.

`NS(=O)(=O)c1cc2c(cc1Cl)NC(C1CC3C=CC1C3)NS2(=O)=O` (stereo not given): the result was inactive.

For the molecule `CC(C)(CC(=O)O)C(=O)O`, the outcome was inactive.

For the molecule `CC(C)(C)c1ccc(O)c(O)c1`, the outcome was inactive.

Turning to `O=C(O)CN(CCOCCOCCN(CC(=O)O)CC(=O)O)CC(=O)O`, the activation was 6.34% [at 0.554 µM].

Consider `CCO/C([O-])=N/c1c[n+](N2CCOCC2)no1`, for which the result was inactive.

Take `O=c1cc(-c2ccccc2)oc2ccccc12`: the outcome was inactive.

In the case of `CCC=O`, the outcome was inactive.

As to `CC(=O)OCC(=O)[C@@]1(O)CCC2C3CCC4=CC(=O)CC[C@]4(C)C3[C@@H](O)C[C@@]21C` (stereo not given in full), the outcome was inactive.

`CC(=O)c1ccccc1O`: the result was inactive.

Take `CC(C(=O)O)c1ccc(CC2CCCC2=O)cc1` (stereo not given): the outcome was inactive.

`CCCCC/C=C\CCC=O`: the outcome was inactive.

Take `Cc1c(O)cccc1O`: the outcome was inactive.

For `Nc1ccc(S(=O)(=O)Nc2ccnn2-c2ccccc2)cc1`, the outcome was inactive.

`CCOC(=O)[C@H](CCc1ccccc1)N[C@@H](C)C(=O)N1[C@H](C(=O)O)C[C@@H]2CCC[C@@H]21`: the outcome was inactive.

With `CCCC(=O)O[C@]1(C(=O)CO)CC[C@H]2[C@@H]3CCC4=CC(=O)CC[C@]4(C)[C@H]3[C@@H](O)C[C@@]21C`, the outcome was inactive.

As for `CCOC(=O)c1cccc(N)c1`, the outcome was inactive.

On to `O=C1CCCC(=O)C1`, for which the result was inactive.

For `O=[N+]([O-])c1ccc(F)cc1F`, the result was inactive.

As for `N[C@@H](C(=O)N[C@@H]1C(=O)N2C(C(=O)O)=C(Cl)CS[C@H]12)c1ccccc1`, the activation was 4.64% [at 13.4 µM].

Take `CC(=O)Nc1c(I)cc(I)c(C(=O)O)c1I`: the outcome was inactive.

On to `CCc1nccnc1CC`, for which the outcome was inactive.
